Measurements taken from PubChem BioAssay (EPA / NIEHS).
Several values for one entry are separate records, joined by “and”; a condition that tells them apart may be missing. Equal entries are not always repeated. Where a structure was tested more than once in an assay, its records may differ in their call. Activity calls are given as the source filed them. How the source made its calls: active means hit-call score of the fitted dose curve at least 0.9, where 1 is the maximum; inactive means score below 0.9.

Legend:
[1] = read-out: Interleukin-6 (IL6), IL6 (gene 3569); test: BSK_CASM3C_IL6: BioMAP Diversity Plus: CASM3C Assay for Interleukin-6 (IL6) Biomarker Activity for (AID 2283040); conditions: primary human coronary artery smooth muscle cells; actives raise or lower the signal
[2] = read-out: Tissue plasminogen activator (tPA), PLAT (gene 5327); test: BSK_BE3C_tPA: BioMAP Diversity Plus: BE3C Assay for Tissue plasminogen activator (tPA) Biomarker Activity (AID 2283041); conditions: primary human bronchial epithelial cells; actives raise or lower the signal
Method in brief: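 Bidirectional curve fitting relative to DMSO defined activity, with tPA detected by ELISA in chemically treated human bronchial epithelial primary cells at 24 hours.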

[3] = read-out: Interleukin-8 (IL8), CXCL8 (gene 3576); test: BSK_CASM3C_IL8: BioMAP Diversity Plus: CASM3C Assay for Interleukin-8 (IL8) Biomarker Activity (AID 2283042); conditions: primary human coronary artery smooth muscle cells; actives raise or lower the signal;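 further: IL-8 protein level quantified by ELISA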
[4] = read-out: Human Leukocyte Antigen - DR isotype (HLADR), HLA-DRA (gene 3122); test: BSK_CASM3C_HLADR: BioMAP Diversity Plus: CASM3C Assay for Human Leukocyte Antigen - DR isotype (HLADR) Biomarker Activity (AID 2283043); conditions: primary human coronary artery smooth muscle cells; actives raise or lower the signal;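 further: cell-surface HLA-DR protein level quantified by ELISA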
[5] = read-out: Macrophage colony-stimulating factor (MCSF), CSF1 (gene 1435); test: BSK_CASM3C_MCSF: BioMAP Diversity Plus: CASM3C Assay for Macrophage colony-stimulating factor (MCSF) Biomarker Activity (AID 2283044); conditions: primary human coronary artery smooth muscle cells; actives raise or lower the signal;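 further: M-CSF protein amount quantified by ELISA after 24 h exposure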
[6] = read-out: Low-density lipoprotein receptor (LDLR), LDLR (gene 3949); test: BSK_CASM3C_LDLR: BioMAP Diversity Plus: CASM3C Assay for Low-density lipoprotein receptor (LDLR) Biomarker Activity (AID 2283045); conditions: primary human coronary artery smooth muscle cells; actives raise or lower the signal;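 further: LDLR protein level on the cell surface quantified by ELISA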
[7] = read-out: Monocyte Chemoattractant Protein-1 (MCP1), CCL2 (gene 6347); test: BSK_CASM3C_MCP1: BioMAP Diversity Plus: CASM3C Assay for Monocyte Chemoattractant Protein-1 (MCP1) Biomarker Activity (AID 2283046); conditions: primary human coronary artery smooth muscle cells; actives raise or lower the signal;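 further: MCP-1 level quantified by ELISA 24 h after dosing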
[8] = BSK_CASM3C_Proliferation: Cell Proliferation Assessment in the BioMAP Diversity Plus: CASM3C Assay (AID 2283047); conditions: primary human coronary artery smooth muscle cells;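 further: sulforhodamine B total protein stain as relative cell number at 560 nm; sub-confluent cells exposed 48 h before staining; fitted both ways against DMSO so gain or loss of cell number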
[9] = read-out: Monokine induced gamma interferon (MIG), CXCL9 (gene 4283); test: BSK_CASM3C_MIG: BioMAP Diversity Plus: CASM3C Assay for Monokine induced gamma interferon (MIG) Biomarker Activity (AID 2283048); conditions: primary human coronary artery smooth muscle cells; actives raise or lower the signal;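 further: MIG protein level measured by ELISA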
[10] = read-out: serum amyloid A (SAA), SAA1 (gene 6288); test: BSK_CASM3C_SAA: BioMAP Diversity Plus: CASM3C Assay for serum amyloid A (SAA) Biomarker Activity (AID 2283049); conditions: primary human coronary artery smooth muscle cells; actives raise or lower the signal;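 further: SAA protein level quantified by ELISA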
[11] = BSK_CASM3C_SRB: Viability Assessment in the BioMAP Diversity Plus: CASM3C Assay (AID 2283050); conditions: primary human coronary artery smooth muscle cells;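 further: total protein by SRB staining as cytotoxicity measure in parallel cultures; cells exposed to compound for 24 h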
[12] = read-out: Thrombomodulin, THBD (gene 7056); test: BSK_CASM3C_Thrombomodulin: BioMAP Diversity Plus: CASM3C Assay for Thrombomodulin Biomarker Activity (AID 2283051); conditions: primary human coronary artery smooth muscle cells; actives raise or lower the signal;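 further: thrombomodulin protein level measured by ELISA 24 h after dosing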
[13] = read-out: Tissue Factor, F3 (gene 2152); test: BSK_CASM3C_TissueFactor: BioMAP Diversity Plus: CASM3C Assay for Tissue Factor Biomarker Activity (AID 2283052); conditions: primary human coronary artery smooth muscle cells; actives raise or lower the signal;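 further: cell surface tissue factor protein level read by ELISA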
[14] = read-out: Interferon-gamma inducible Protein 10 (IP10), CXCL10 (gene 3627); test: BSK_hDFCGF_IP10: BioMAP Diversity Plus: hDFCGF Assay for Interferon-gamma inducible Protein 10 (IP10) Biomarker Activity (AID 2283053); conditions: primary human foreskin fibroblasts; actives raise or lower the signal
Method in brief: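 IP-10 levels, quantified by ELISA, are taken from human foreskin fibroblast cultures 24 h after chemical treatment, with DMSO serving as negative control and baseline for bidirectional analysis.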

[15] = read-out: Urokinase-type plasminogen activator receptor (uPAR), PLAUR (gene 5329); test: BSK_CASM3C_uPAR: BioMAP Diversity Plus: CASM3C Assay for Urokinase-type plasminogen activator receptor (uPAR) Biomarker Activity (AID 2283054); conditions: primary human coronary artery smooth muscle cells; actives raise or lower the signal;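 further: cell-surface uPAR protein level quantified by ELISA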
[16] = read-out: Vascular cell adhesion molecule 1 (VCAM1), VCAM1 (gene 7412); test: BSK_CASM3C_VCAM1: BioMAP Diversity Plus: CASM3C Assay for Vascular cell adhesion molecule 1 (VCAM1) Biomarker Activity (AID 2283055); conditions: primary human coronary artery smooth muscle cells; actives raise or lower the signal;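 further: VCAM-1 protein level quantified by ELISA on the cells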
[17] = read-out: Collagen III, COL3A1 (gene 1281); test: BSK_hDFCGF_CollagenIII: BioMAP Diversity Plus: hDFCGF Assay for Collagen III Biomarker Activity (AID 2283056); conditions: primary human foreskin fibroblasts; actives raise or lower the signal
Method in brief: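 hDFCGF primary human dermal fibroblasts; 24 h chemical exposure; collagen III by ELISA; bidirectional curve fit vs DMSO baseline (gain or loss of signal).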

[18] = read-out: Epidermal growth factor receptor (EGFR), EGFR (gene 1956); test: BSK_hDFCGF_EGFR: BioMAP Diversity Plus: hDFCGF Assay for Epidermal growth factor receptor (EGFR) Biomarker Activity (AID 2283057); conditions: primary human foreskin fibroblasts; actives raise or lower the signal
Method in brief: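 Measured by ELISA: EGFR levels on primary human foreskin fibroblasts 24 h after chemical treatment, analysed relative to DMSO with bidirectional fitting.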

[19] = read-out: Interleukin-8 (IL8), CXCL8 (gene 3576); test: BSK_hDFCGF_IL8: BioMAP Diversity Plus: hDFCGF Assay for Interleukin-8 (IL8) Biomarker Activity (AID 2283058); conditions: primary human foreskin fibroblasts; actives raise or lower the signal
Method in brief: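 ELISA read-out of IL-8 from primary human foreskin fibroblast cultures taken 24 h after dosing; values are bidirectional fits relative to DMSO vehicle.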

[20] = BSK_hDFCGF_Proliferation: Cell Proliferation Assessment in the BioMAP Diversity Plus: hDFCGF Assay (AID 2283059); conditions: primary human foreskin fibroblasts;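 further: curves fitted for both rise and fall of signal versus DMSO baseline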
Method in brief: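 Sub-confluent human foreskin fibroblast cultures receive test chemical […]. Relative cell number is quantified by sulforhodamine B staining (0.1%, after 10% TCA fixation) at 560 nm, with bidirectional fitting referenced to DMSO.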

Measured: AC50

O=C(Cl)C(F)(F)C(F)(F)C(F)(F)C(F)(F)C(F)(F)C(F)(F)C(F)(F)C(F)(F)F
inactive: [1] | [2] | [3] | [4] | [5] | [6] | [7] | [8] | [9] | [10] | [11] | [12] | [13] | [15] | [16] | [17] | [18] | [19]
active: [2] 27.5 µM and 22.8 µM | [14] 24.8 µM and 36.7 µM and 32.9 µM | [16] 30 µM | [18] 6.36 µM and 13.7 µM | [20] 49.7 µM and 49.4 µM and 49.5 µM

CCO[Si](CCC(F)(F)C(F)(F)C(F)(F)C(F)(F)C(F)(F)C(F)(F)F)(OCC)OCC
inactive: [1] | [2] | [3] | [4] | [5] | [6] | [7] | [8] | [9] | [10] | [11] | [12] | [13] | [14] | [15] | [16] | [17] | [18] | [19] | [20]
active: [13] 1.58 µM

FC(F)(F)C(F)(F)C(F)(F)C(F)(F)C(F)(F)C(F)(F)C(F)(F)C(F)(F)CCS
active: [13] 0.0438 µM
inactive: [1] | [2] | [3] | [4] | [5] | [6] | [7] | [8] | [9] | [10] | [11] | [12] | [13] | [14] | [15] | [16] | [17] | [18] | [19] | [20]

CCc1c(Br)c(Br)c(Br)c(Br)c1Br
active: [13] 4.48 µM
inactive: all other assays above

O=C(O)C(F)(OC(F)(F)C(F)(OC(F)(F)C(F)(OC(F)(F)C(F)(F)C(F)(F)F)C(F)(F)F)C(F)(F)F)C(F)(F)F (configuration not stated)
inactive: all assays above

N=C(N)C(F)(F)C(F)(F)C(F)(F)C(F)(F)C(F)(F)C(F)(F)C(F)(F)F
active: [4] 30 µM | [6] 27.1 µM | [8] 46.1 µM | [14] 42.9 µM and 50.1 µM | [17] 10.9 µM and 10.7 µM | [18] 53.9 µM | [20] 39.7 µM and 54.7 µM
inactive: [1] | [2] | [3] | [4] | [5] | [6] | [7] | [8] | [9] | [10] | [11] | [12] | [13] | [15] | [16] | [18] | [19]

FC(F)(F)C(F)(F)C(F)(F)C(F)(F)C(F)(F)C(F)(F)C(F)(F)Br
inactive: all assays above

CCCCNc1ccccc1
inactive: all assays above

OCCCC(F)(F)C(F)(F)C(F)(F)C(F)(F)C(F)(F)C(F)(F)C(F)(F)F
inactive: [3] | [12] | [13] | [18]
active: [1] 42.1 µM and 48.2 µM | [2] 35.7 µM and 30 µM | [3] 49 µM | [4] 23.3 µM and 49 µM | [5] 22.1 µM and 43.6 µM | [6] 43.7 µM and 45.9 µM | [7] 38.3 µM and 28.9 µM | [8] 18.4 µM and 20.3 µM | [9] 41.7 µM and 41.9 µM | [10] 37.6 µM and 22.7 µM | [11] 22.6 µM and 25.1 µM | [13] 20.8 µM | [14] 11.8 µM and 14 µM | [15] 24.5 µM and 45 µM | [16] 26.2 µM and 41.2 µM | [17] 11.6 µM and 14.6 µM | [18] 9.95 µM | [19] 17.8 µM and 20.8 µM | [20] 6.74 µM and 7.22 µM
